# TbPYK inhibitor = inhibitors of Trypanosoma brucei pyruvate kinase; Q57TT1; TbPYK enzyme, Kinase-Glo Plus ATP luminescence, 45 min; Potency, µM (titrated, usually from 76.8 µM), for inactives: at the highest dose activity, negative = inhibition, most hits filed as inhibitors; 410,000 tested, 0.12% active; AID 624173; note: nearly all actives have a fitted effect of over 50% in size
#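 TbPYK + substrate in 50 mM TEA pH 7.2, 100 mM KCl, 10 mM MgCl2, 0.05% BSA, 0.01% Tween-20; cpd pinned; ADP 130 uM final; 45 min RT; Kinase-Glo Plus 10 min; luminescence endpoint.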
# Sm TGR inh = S. mansoni TGR enzyme inhibition; 360,000 tested, 3% active; purified TGR, DTNB reduction, TNB absorbance 405 nm; Q962Y6; Potency, µM (titrated, usually from 114 µM), inactives show top-dose activity change, negative = inhibition, hits mostly inhibitors; note: nearly all actives have a fitted effect of over 60% in size
#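 Kinetic colorimetric format: TGR-catalysed, NADPH-driven DTNB reduction monitored via TNB absorbance. Enzyme dispensed at 20 nM; compound exposure 15 min at room temperature before reaction start.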
# FBPA Giardia inh = inhibitors of Giardia lamblia fructose-1,6-bisphosphate aldolase; 290,000 tested, 0.71% active; AID 2451; Potency, µM (highest dose often 59.6 µM), inactives show at the highest dose activity, negative = inhibition, hits mostly inhibitors; A8B2U2; purified Giardia FBPA; note: nearly all actives have a fitted effect of over 55% in size
#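 40 nM FBPA preincubated 10 min at RT with compound (up to 57.5 uM final), then substrate plus GAPDH/TPI/NAD/arsenate coupling and diaphorase/resazurin added. Fluorescence read after 20 min at RT, 525/598 nm.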
# LmPK inhibitor = inhibitors of Leishmania mexicana pyruvate kinase; purified LmPK, Kinase-Glo ATP luminescence, 1 h; Potency, µM (top dose mostly 57.5 µM), inactives show top-dose activity change, negative = inhibition, usual class: inhibitors; 290,000 tested, 0.37% active
# Target sequence (Q27686 whole entry, looked up): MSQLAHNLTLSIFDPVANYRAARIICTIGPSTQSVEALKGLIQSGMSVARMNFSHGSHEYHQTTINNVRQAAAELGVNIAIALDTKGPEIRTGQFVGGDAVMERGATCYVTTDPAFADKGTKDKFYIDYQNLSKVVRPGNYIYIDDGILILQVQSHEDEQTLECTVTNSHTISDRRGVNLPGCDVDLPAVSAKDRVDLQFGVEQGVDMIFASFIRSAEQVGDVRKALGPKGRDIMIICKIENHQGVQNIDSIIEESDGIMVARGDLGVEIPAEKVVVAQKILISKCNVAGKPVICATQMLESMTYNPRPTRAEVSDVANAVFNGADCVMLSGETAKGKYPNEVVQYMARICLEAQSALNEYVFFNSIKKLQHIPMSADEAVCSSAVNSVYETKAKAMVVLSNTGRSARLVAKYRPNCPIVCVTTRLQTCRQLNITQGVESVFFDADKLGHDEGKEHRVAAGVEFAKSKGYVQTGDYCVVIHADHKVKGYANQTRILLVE
#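 0.1 nM LmPK, 0.5 mM PEP, 0.1 mM ADP; 50 mM imidazole pH 7.2, 7 mM MgCl2, 50 mM KCl; 1 h RT. Kinase-Glo luminescence readout, normalized to no-enzyme (full inhibition) and uninhibited wells.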
# RE007 growth inh = less growth of the S. pombe RE007 Vpr strain; 360,000 tested, 0.21% active; Potency, µM (titrated, usually from 92.2 µM), for the others: at the top dose activity change, negative = less growth, most hits filed as inhibitors; S. pombe RE007 Vpr strain, BacTiter-Glo ATP luminescence, 24 h; active = well fitted falling curve with a large enough effect; inconclusive = small, poorly fitted or top-dose-only effect; inactive = no such curve, though single readings can be large or run the other way; note: nearly all actives have a fitted effect of over 50% in size
#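 Fission yeast RE007 carrying one integrated HIV-1 vpr copy, seeded at OD 0.01 in PMG+AL medium with 23 nL pinned compound. Grown 24 h at 30 degrees; viability read by BacTiter-Glo luminescence after 5 min.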
# Numbers without * were called inactive; ? = inconclusive; . = no result shown. Only some compounds are listed: those with a hit (about 3.3% of all), similar ones and a draw of the others. Unless noted, calls come from the whole dose curve; as a rule, active = well fitted curve in the direction sought with a large enough effect; inconclusive = small, poorly fitted or top-dose-only effect, or another doubt; inactive = no such curve, though single readings can be large; an effect the other way counts as inactive or inconclusive. % is set by controls: 0 for no effect and ±100 for the full control effect; potency is the fitted concentration of half-maximal effect.
SMILES,TbPYK inhibitor,Sm TGR inh,FBPA Giardia inh,LmPK inhibitor,RE007 growth inh
CCc1nnc(NC(=O)CSc2ccc(-c3ccco3)nn2)s1,0%,7.1µM*,?,21%,-6%
Cc1ccc(C2C3CSCC=C3C(C#N)=C(N)C2(C#N)C#N)cc1 (configuration not stated),-10%,?,?,2%,-10%
COc1ccc(CSC(=N)N)cc1[N+](=O)[O-],0%,11%,-12%,-20%,-2%
CC(C)NCC(O)COc1c(F)cc(Br)cc1F (configuration not stated),-4%,4%,2%,-9%,?
O=C(c1cc(-c2ccco2)nn1-c1cccc(Cl)c1)N1CCCCC1,10µM*,7.1µM*,2%,-25%,16%
O=C(OCn1ncc(Cl)c(Cl)c1=O)c1cccc(C(F)(F)F)c1,8%,5.6µM*,2%,0%,45µM*
Cc1cc(C)cc(N=Cc2ccc([N+](=O)[O-])s2)c1,-14%,?,-21%,3%,40µM*
O=C(O)c1[nH]c2ccc(Cl)cc2c1CC(=O)N1CCN(c2ccccc2)CC1,1%,-8%,-2%,1%,-25%
COc1cc(OC)cc(-c2c(C#Cc3ccsc3)c3cc(-c4ccc(OC)c(OC)c4)ccc3n2C)c1,5%,.,.,.,-1%
CN(C)c1ccc(C(c2nnnn2C(C)(C)C)N2CCc3ccccc3C2)cc1 (configuration not stated),.,11µM*,15%,8%,.
O=C(NCCc1nc2ccccc2n1Cc1ccc(Cl)cc1)c1ccccc1,0%,-12%,.,.,.
CN(C)N1C(N)=C(C#N)C(c2ccc(F)cc2)C2=C1CCCC2=O (configuration not stated),-16%,-1%,-22%,-3%,12%
Cc1ccsc1C1NC(=O)c2c(sc3c2CCCC3)N1 (configuration not stated),-14%,35µM*,-22%,-3%,?
Cc1ccc(-n2c(SCC(=O)OC(C)C)nnc2-c2cnccn2)cc1,4%,-4%,3%,4%,-4%
Cc1ccc2nc3c(cc(C(=O)NC4CCCCC4)c(=N)n3C3CCCCC3)c(=O)n2c1,-2%,3%,1%,0%,-6%
CO/N=C(/c1nonc1N)N1CCN(c2ccc([N+](=O)[O-])cc2)CC1,-10%,3%,0%,2%,17%
COc1cc2c(cc1OC)C(C)N(S(=O)(=O)c1cn(C)cn1)CC2 (configuration not stated),-1%,0%,3%,2%,12%
Cc1cc(-c2n[nH]c(=S)n2/N=C/c2c[nH]c3ccccc23)n[nH]1,2.8µM*,21%,-19%,?,-6%
CS/C(=C\[N+](=O)[O-])Nc1ccc(OC(F)(F)F)cc1,-7%,0.28µM*,6%,1%,-4%
Cc1[nH]c(=O)[nH]c(=O)c1S(=O)(=O)N1CCCCC1,-3%,-1%,-8%,0%,0%
COc1cccc(/C=N/NC(=O)CC(=O)NCCc2ccccc2)c1OC,-5%,-13%,2%,1%,6%
Cc1ccc(-c2nc(N)s[n+]2-c2ccccc2)cc1,?,-27%,?,32µM*,3%
O=C1CC(c2ccco2)c2ccc3ccccc3c2N1 (configuration not stated),-4%,45µM*,-13%,-4%,2%
COC(=O)c1ccc(N2C(=O)CC(N3CCC(n4c(=O)[nH]c5ccccc54)CC3)C2=O)cc1 (configuration not stated),-8%,35µM*,0%,0%,14µM*
Cc1c(NC(=O)c2csc3c2CCCC3)c(=O)n(-c2ccccc2)n1C,4%,-5%,4%,0%,-18%
SMILES,TbPYK inhibitor,Sm TGR inh,FBPA Giardia inh,LmPK inhibitor,RE007 growth inh
Cc1ccc(/C=C/C(=O)N2CCN(c3ncccn3)CC2)o1,?,3.2µM*,-17%,-5%,-2%
O=C1CCCN1CCCNC(=S)Nc1ccccc1,2%,?,?,0%,0%
N#CC1=C(N)C2=CCCC[C@H]2[C@H](c2ccc(Br)cc2)C1(C#N)C#N,-14%,32µM*,?,0%,22%
COc1ccc(C(=O)C2CCCN(C(=O)CCc3scnc3C)C2)c(C)c1 (configuration not stated),-4%,32µM*,?,-2%,15%
CCOC(=O)C1=C(C)NC2=C(C(=O)C(C(=O)OCC)C(c3ccco3)C2)C1c1ccccn1 (configuration not stated),8%,-22%,-9%,0%,11%
CC(=O)c1c(NC(=O)C(C)C)nc(C)nc1-c1ccccc1,2%,38%,-20%,4%,5%
N#Cc1ccccc1S(=O)(=O)N1CCN(C(=O)c2ccc(-n3cncn3)c([N+](=O)[O-])c2)CC1,2%,4%,.,.,-10%
COc1ccc(-c2cc3ccc(O)c(CN4CCN(CCO)CC4)c3oc2=O)cc1OC,-8%,-2%,.,.,.
O=C1NN(c2ccccc2)C(=O)/C1=C\c1cccc(OC(=O)c2cccs2)c1,?,35µM*,-15%,-6%,-3%
COc1cc(O)cc(/C=C/c2ccccc2)c1,5%,.,-13%,.,8%
O=S(=O)(CCN1CCOCC1)c1ccc(Cl)cc1,0%,.,.,.,7%
CC(C)(C)C(=O)O/N=C(\N)COc1cccc(Cl)c1,-15%,9%,0%,-2%,0%
O=C(O)c1cccc(Cn2c(Cl)c(/C=N/NC(=O)c3ccco3)sc2=O)c1,-13%,45µM*,-14%,-1%,-14%
CCCn1c(SCC(=O)c2ccc3c(c2)NC(=O)CO3)nc2ccccc21,-12%,40µM*,1%,-6%,-2%
N#CC(C#N)=NNc1ccc(S(=O)(=O)N2CCCC2)cc1,1%,20µM*,28%,0%,0%
Cc1ccc(S(=O)(=O)N2CCCNCC2)cc1,-10%,16µM*,2%,-3%,-12%
CCN1CCOC(=O)C1CC(=O)Nc1cc(Cl)ccc1C (configuration not stated),-14%,7.9µM*,.,.,.
O=S(=O)(Nn1c(O)c(C=C2N=c3ccccc3=N2)sc1=S)c1ccccc1,0%,11µM*,-1%,5%,2%
Cn1cnc([N+](=O)[O-])c1Cl,-1%,4µM*,2%,-2%,1%
Cc1ccc(N(CC#N)C(=O)CS(=O)(=O)c2cccc([N+](=O)[O-])c2)cc1,-1%,?,0%,1%,5%
CCn1c(C)cc(=S)c2ccccc21,-7%,4µM*,?,?,-6%
CCOc1ccc(C(c2c(O)nc(SC)n(C)c2=O)c2c(O)nc(SC)n(C)c2=O)cc1,?,16µM*,11%,5%,4%

# Source: PubChem BioAssay
